This note sets out measurements from PubChem BioAssay.

SMILES strings stand for the structures. Several values for one entry are separate records, joined by “and”; a condition that tells them apart may be missing. Identical values can stand only once. For some assays here: Results with a measured potency or affinity are listed apart. Some compounds were tested as several samples or in several runs, with calls that do not always agree. Activity calls are given as the source filed them. Unless noted, the rule behind the calls is not given here.

The nature of test [1]: antimalarial activity against Dd2 strain (AID 2302;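 active = growth inhibition above 50% at the single 2 µM test dose, taken to imply half-maximal potency below 2 µM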;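 note: 0% = DMSO untreated growth and 100% = chloroquine plus artemisinin killed control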). The note with it: P. falciparum Dd2 in RBCs, LDH growth readout, 72 h; at 2 µM; stronger effect = higher value.
The nature of test [2]: human hepatoma cell viability loss – ATP luminescence, cytotoxicity control for P. falciparum antimalarial project, primary screen (AID 2303;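 active = inhibition above 50%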;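 note: 0% = DMSO wells and 100% = digitonin-killed cells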). As to conditions: HepG2 viability, 24-48 h, at 10 µM, stronger effect = higher value.
Test [3] concerns the target L-lactate dehydrogenase (Plasmodium falciparum (isolate CDC / Honduras)) (UniProt Q27743). The experiment in a line: PfLDH activity inhibition – cell lysate, 3D7 strain, counter-screen for P. falciparum growth inhibition project (AID 2304).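 Note: 0% = vehicle and 100% = reference inhibitor.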 The note with it: P. falciparum 3D7 crude extract, LDH APAD/NBT absorbance; at 2 µM; stronger effect = higher value. For orientation: Counterscreens check selectivity or assay interference.

Test [4] can be described thus: inhibition of 3D7 malaria parasite growth – strain 3D7 (AID 2306).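 Note: 0% = DMSO wells and 100% = chloroquine plus artemisinin control wells.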 The note with it: P. falciparum 3D7 erythrocytic growth, LDH absorbance, 72 h; at 2 µM; stronger effect = higher value.
In test [5] the target is Calcium-dependent protein kinase 1 (Plasmodium falciparum (isolate 3D7)) (UniProt P62344). The experiment in a line: PfCDPK1 kinase inhibitors, biochemical, TCAMS library (AID 1159585; cut-off not given, nearly all actives have IC50 up to about 0.98 µM;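 note: inhibitors leave more ATP so luminescence rises with inhibition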). The note with it: recombinant PfCDPK1, Kinase-Glo ATP depletion luminescence.
The target in test [6] is Plasmodium falciparum protein kinase 6 (PK6, PF3D7_1337100) (UniProt Q8IDW1). The experiment in a line: PfPK6 kinase inhibitors, biochemical, TCAMS library (AID 1159586). As to conditions: recombinant PfPK6, Kinase-Glo ATP depletion luminescence. A general note: Kinase-Glo measures the ATP left after a reaction by luminescence.
For test [7], the target named is Protein kinase 7 (PK7), Plasmodium falciparum 3D7 (PF3D7_0213400) (UniProt Q7YTF7). Put plainly: inhibition of Plasmodium PK7 catalytic activity – biochemical, TCAMS antimalarial set, Kinase-Glo luminescence (AID 1159587). As to conditions: recombinant PfPK7, Kinase-Glo ATP depletion luminescence.
For test [8], the target named is Calcium-dependent protein kinase 4 (Plasmodium falciparum (isolate 3D7)) (UniProt Q8IBS5). Put plainly: PfCDPK4 kinase inhibitors, biochemical, TCAMS library (AID 1159588; cut-off not given, nearly all actives have IC50 up to about 0.91 µM). As to conditions: recombinant PfCDPK4, Kinase-Glo ATP depletion luminescence.
Calcium-dependent protein kinase 4 (Plasmodium falciparum (isolate 3D7)), sequence (Q8IBS5 whole entry, looked up): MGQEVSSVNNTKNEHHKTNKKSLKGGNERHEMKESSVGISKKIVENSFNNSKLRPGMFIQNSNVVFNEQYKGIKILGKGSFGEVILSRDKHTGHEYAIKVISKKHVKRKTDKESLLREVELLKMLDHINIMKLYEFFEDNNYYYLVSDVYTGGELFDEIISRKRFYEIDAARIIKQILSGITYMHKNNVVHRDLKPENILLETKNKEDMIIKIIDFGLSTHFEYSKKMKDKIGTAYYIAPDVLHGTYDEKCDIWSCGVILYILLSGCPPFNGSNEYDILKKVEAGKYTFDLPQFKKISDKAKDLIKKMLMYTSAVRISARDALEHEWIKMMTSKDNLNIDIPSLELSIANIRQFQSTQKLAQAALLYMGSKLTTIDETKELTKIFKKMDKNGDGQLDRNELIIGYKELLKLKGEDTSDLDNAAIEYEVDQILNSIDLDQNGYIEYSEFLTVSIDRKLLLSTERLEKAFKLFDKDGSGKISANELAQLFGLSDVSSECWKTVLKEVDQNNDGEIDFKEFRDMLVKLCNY

Protein kinase 7 (PK7), Plasmodium falciparum 3D7 (PF3D7_0213400), sequence (Q7YTF7 1-343): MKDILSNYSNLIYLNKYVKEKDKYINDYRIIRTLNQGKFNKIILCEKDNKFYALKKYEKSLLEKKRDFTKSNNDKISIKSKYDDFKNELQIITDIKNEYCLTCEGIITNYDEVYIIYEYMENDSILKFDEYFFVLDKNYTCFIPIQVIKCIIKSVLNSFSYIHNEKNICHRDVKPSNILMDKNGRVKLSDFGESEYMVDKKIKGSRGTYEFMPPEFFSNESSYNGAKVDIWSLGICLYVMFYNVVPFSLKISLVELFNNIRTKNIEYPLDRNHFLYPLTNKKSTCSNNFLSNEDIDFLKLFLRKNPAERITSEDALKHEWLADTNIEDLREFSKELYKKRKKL
Plasmodium falciparum protein kinase 6 (PK6, PF3D7_1337100), sequence (Q8IDW1 1-305): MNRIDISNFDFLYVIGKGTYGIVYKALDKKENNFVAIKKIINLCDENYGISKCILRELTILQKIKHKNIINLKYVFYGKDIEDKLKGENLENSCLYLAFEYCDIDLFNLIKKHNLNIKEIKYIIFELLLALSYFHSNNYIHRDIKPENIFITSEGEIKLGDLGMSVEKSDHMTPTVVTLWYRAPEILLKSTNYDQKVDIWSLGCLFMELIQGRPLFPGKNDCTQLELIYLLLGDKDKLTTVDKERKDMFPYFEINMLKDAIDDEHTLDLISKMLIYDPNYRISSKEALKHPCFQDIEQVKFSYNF
Calcium-dependent protein kinase 1 (Plasmodium falciparum (isolate 3D7)), sequence (P62344 whole entry, looked up): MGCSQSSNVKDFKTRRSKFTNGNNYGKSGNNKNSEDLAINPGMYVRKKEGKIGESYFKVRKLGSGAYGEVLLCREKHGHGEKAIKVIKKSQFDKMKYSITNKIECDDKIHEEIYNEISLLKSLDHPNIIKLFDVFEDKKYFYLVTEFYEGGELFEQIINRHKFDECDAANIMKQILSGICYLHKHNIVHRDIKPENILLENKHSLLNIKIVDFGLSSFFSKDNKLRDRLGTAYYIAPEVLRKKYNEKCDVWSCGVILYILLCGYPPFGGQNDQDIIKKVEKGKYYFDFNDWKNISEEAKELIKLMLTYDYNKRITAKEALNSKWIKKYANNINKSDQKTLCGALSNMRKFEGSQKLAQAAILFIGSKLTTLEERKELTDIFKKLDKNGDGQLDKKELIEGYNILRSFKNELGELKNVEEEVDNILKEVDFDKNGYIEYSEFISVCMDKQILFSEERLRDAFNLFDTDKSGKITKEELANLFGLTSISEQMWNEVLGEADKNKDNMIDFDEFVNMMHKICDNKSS
L-lactate dehydrogenase (Plasmodium falciparum (isolate CDC / Honduras)), sequence (Q27743 whole entry, looked up): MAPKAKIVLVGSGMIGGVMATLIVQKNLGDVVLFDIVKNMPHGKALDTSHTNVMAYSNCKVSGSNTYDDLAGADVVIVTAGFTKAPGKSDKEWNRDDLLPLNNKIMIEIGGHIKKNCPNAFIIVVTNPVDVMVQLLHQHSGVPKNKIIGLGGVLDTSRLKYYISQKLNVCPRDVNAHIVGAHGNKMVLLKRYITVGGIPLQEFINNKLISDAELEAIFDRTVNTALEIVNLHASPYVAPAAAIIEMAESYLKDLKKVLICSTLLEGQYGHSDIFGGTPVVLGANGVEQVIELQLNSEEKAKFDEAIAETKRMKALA

Regarding `CC(C)(C)c1cc(/C=C/C(=O)NC2CCC(CN3CCC(c4c[nH]c5ccccc45)CC3)CC2)cc(C(C)(C)C)c1O` (configuration not stated), the growth inhibition is 100% (active) in test [1]; 101% (active) and 102% (active) in test [4]. Moreover, the inhibition (usually the drop in the measured response relative to a control, in per cent) is 98% (active) and 99% (active) in test [2]; -3% (inactive) and -5% (inactive) in test [3]. Also, the outcome in test [5], in test [6], in test [7] and in test [8] was inactive.

With `COc1ccc(C(=O)[C@H]2C[C@@H]2CN2CC=C(c3c[nH]c4cccc(Br)c34)CC2)cc1`, the values for the growth inhibition in test [1] and in test [4] were 67% (active) and 88% (active), respectively. Also, the inhibition was 32% (inactive) in test [2] and -3% (inactive) in test [3]. Further, the outcome in test [5], in test [6], in test [7] and in test [8] was inactive.

For the compound `CN(c1cc(NC(=O)c2ccc(F)cc2)ccn1)C1CCN(Cc2ccc(C#N)cc2)CC1`, the figures for the growth inhibition in test [1] and in test [4] were 54% (active) and 87% (active), respectively. Further, the inhibition was 13% (inactive) in test [2] and 2% (inactive) in test [3]. The outcome in test [5], in test [6], in test [7] and in test [8] was inactive.

Consider `CCCCCc1cc(O)c2c(c1)OC(C)(C)CC2C1=CCN(Cc2ccccc2)CC1` (configuration not stated), for which the growth inhibition was 79% (active) in test [1] and 99% (active) in test [4]. Also, the inhibition is 15% (inactive) in test [2] and -5% (inactive) in test [3]. The result in test [5], in test [6], in test [7] and in test [8] was inactive.

Consider `COc1ccc(CCNCc2ccc3c(C)cc(N)nc3c2)cc1`, for which the results for the growth inhibition in test [1] and in test [4] were 69% (active) and 101% (active), respectively. Besides, the figures for the inhibition in test [2] and in test [3] were 12% (inactive) and 0% (inactive), respectively. For the same compound, the outcome in test [5], in test [6], in test [7] and in test [8] was inactive.

Turning to `O=C(Nc1cc(C(F)(F)F)cc(C(F)(F)F)c1)NC1CCC(CN2CCC(c3c[nH]c4ccccc34)CC2)CC1` (configuration not stated), the growth inhibition is 72% (active) and 98% (active) in test [1]; 97% (active) and 101% (active) in test [4]. Further, the inhibition in test [2] is 19% (inactive) and 58% (active); in test [3], 8% (inactive) and -8% (inactive). Further, the outcome in test [5], in test [6], in test [7] and in test [8] was inactive.

Consider `COc1ccc(OC)c(C(O)CNC(C)C)c1` (configuration not stated), for which the growth inhibition in test [1] was -2% (inactive); in test [4], 96% (active). Also, the inhibition in test [2] is 3% (inactive); in test [3] it was -9% (inactive). For the same compound, the outcome in test [5], in test [6], in test [7] and in test [8] was inactive.

With `Cc1ccc(CC(C)NCC(O)c2cccc(C#N)c2)cc1` (configuration not stated), the growth inhibition in test [1] is 86% (active); in test [4], 94% (active). The inhibition was 2% (inactive) in test [2] and -2% (inactive) in test [3]. Besides, the result in test [5], in test [6], in test [7] and in test [8] was inactive.

As for `C[C@H](Cc1ccc(OCCCCCCOc2ccccc2)cc1)NC[C@H](O)c1cccc(Cl)c1`, the growth inhibition was 99% (active) in test [1] and 93% (active) in test [4]. The inhibition in test [2] was 21% (inactive); in test [3], 7% (inactive). The result in test [5], in test [6], in test [7] and in test [8] was inactive.

Take `Cc1cccc(N2CCN(Cc3cc(Cl)ccc3O)CC2)c1C`: the growth inhibition in test [1] and in test [4] was 96% (active) each time. For the same compound, the inhibition in test [2] is -2% (inactive); in test [3] it was 2% (inactive). Also, the result in test [5], in test [6], in test [7] and in test [8] was inactive.

Take `Cc1cccc2c(C3CCN(CC4CCC(NC(=O)/C=C/c5ccc(Cl)c(Cl)c5)CC4)CC3)c[nH]c12` (configuration not stated): the growth inhibition is 49% (inactive) in test [1] and 92% (active) in test [4]. Moreover, the inhibition in test [2] is 97% (active); in test [3], -4% (inactive). Further, the result in test [5], in test [6], in test [7] and in test [8] was inactive.

Regarding `CC(C)(C)c1ccc(Cn2nc(C(=O)N3CCN(C(=O)C4CCCO4)CC3)c3ccccc32)cc1` (configuration not stated), the growth inhibition in test [1] is 83% (active); in test [4] it was 90% (active). Also, the inhibition in test [2] was -2% (inactive); in test [3], -3% (inactive). For the same compound, the result in test [5], in test [6], in test [7] and in test [8] was inactive.

As to `O=C(NC1CCC(CN2CCC(c3c[nH]c4ccccc34)CC2)CC1)c1cc2ccccc2s1` (configuration not stated), the growth inhibition was 43% (inactive) and 68% (active) in test [1]; 98% (active) and 101% (active) in test [4]. Moreover, the inhibition in test [2] was 44% (inactive); in test [3], 4% (inactive) and 5% (inactive). The result in test [5], in test [6], in test [7] and in test [8] was inactive.

`COCCNCc1cccc(-c2ccccc2CN(C(=O)Nc2ccccc2)C2CCN(Cc3ccccc3)CC2)c1`: the growth inhibition is 51% (active) in test [1] and 96% (active) in test [4]. Moreover, the values for the inhibition in test [2] and in test [3] were 30% (inactive) and 1% (inactive), respectively. Further, the result in test [5], in test [6], in test [7] and in test [8] was inactive.

For the compound `COc1ccc(C=CC(=O)NC2CCC(CN3CCC(c4c[nH]c5ccccc45)CC3)CC2)cc1OC` (configuration not stated), the growth inhibition in test [1] was 85% (active) and 72% (active); in test [4], 100% (active) and 101% (active). The inhibition was 15% (inactive) and 14% (inactive) in test [2]; 1% (inactive) and -1% (inactive) in test [3]. Further, the outcome in test [5], in test [6], in test [7] and in test [8] was inactive.

`CCCCCCC(C)(C)c1cc(O)c2c3c(c(=O)oc2c1)CCN(Cc1ccccc1)C3`: the growth inhibition in test [1] was 99% (active); in test [4], 100% (active). Further, the inhibition in test [2] was 3% (inactive); in test [3] it was 6% (inactive). Further, the result in test [5], in test [6], in test [7] and in test [8] was inactive.

As to `CCCCCCCN1[C@@H]2CC[C@H]1CC(CCOc1ccnc3ccc(OC)cc13)C2` (some centres not stated), the results for the growth inhibition in test [1] and in test [4] were 88% (active) and 98% (active), respectively. Also, the inhibition in test [2] was 23% (inactive); in test [3] it was -1% (inactive). Further, the outcome in test [5], in test [6], in test [7] and in test [8] was inactive.

For `CC[C@H]1CN2CC[C@H]1C[C@H]2[C@H](O)c1cc(-c2ccc(SC)cc2)nc2ccc(OC)cc12`, the growth inhibition in test [1] is 99% (active); in test [4], 98% (active). For the same compound, the inhibition in test [2] was 9% (inactive); in test [3] it was -1% (inactive). Further, the result in test [5], in test [6], in test [7] and in test [8] was inactive.

With `O=C(NC1CCC(CN2CCC(c3c[nH]c4ccccc34)CC2)CC1)c1cc2cccc([N+](=O)[O-])c2[nH]1` (configuration not stated), the growth inhibition in test [1] was 101% (active); in test [4], 103% (active). Further, the results for the inhibition in test [2] and in test [3] were 36% (inactive) and -1% (inactive), respectively. For the same compound, the result in test [5], in test [6], in test [7] and in test [8] was inactive.
